The values that follow come from PubChem BioAssay.

For some assays here: Measured potencies and affinities stand elsewhere. Calls of active or inactive are those of the source. The rule behind the calls is not given here.

Protein kinase 7 (PK7), Plasmodium falciparum 3D7 (PF3D7_0213400), sequence (Q7YTF7 1-343): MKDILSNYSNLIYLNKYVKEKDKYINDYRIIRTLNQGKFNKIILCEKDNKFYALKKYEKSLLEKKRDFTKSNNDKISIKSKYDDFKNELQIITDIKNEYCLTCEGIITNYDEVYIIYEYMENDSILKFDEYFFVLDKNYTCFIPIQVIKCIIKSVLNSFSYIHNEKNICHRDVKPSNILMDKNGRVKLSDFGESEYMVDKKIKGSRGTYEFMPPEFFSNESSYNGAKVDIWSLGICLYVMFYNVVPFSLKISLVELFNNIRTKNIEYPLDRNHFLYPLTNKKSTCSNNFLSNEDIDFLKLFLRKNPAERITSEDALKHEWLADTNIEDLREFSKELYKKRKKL

One assay deals with Plasmodium falciparum protein kinase 6 (PK6, PF3D7_1337100) (UniProt Q8IDW1). The assay can be described thus: PfPK6 kinase inhibitors, biochemical, TCAMS library (AID 1159586). The following applies: recombinant PfPK6, Kinase-Glo ATP depletion luminescence.
Plasmodium falciparum protein kinase 6 (PK6, PF3D7_1337100), sequence (Q8IDW1 1-305): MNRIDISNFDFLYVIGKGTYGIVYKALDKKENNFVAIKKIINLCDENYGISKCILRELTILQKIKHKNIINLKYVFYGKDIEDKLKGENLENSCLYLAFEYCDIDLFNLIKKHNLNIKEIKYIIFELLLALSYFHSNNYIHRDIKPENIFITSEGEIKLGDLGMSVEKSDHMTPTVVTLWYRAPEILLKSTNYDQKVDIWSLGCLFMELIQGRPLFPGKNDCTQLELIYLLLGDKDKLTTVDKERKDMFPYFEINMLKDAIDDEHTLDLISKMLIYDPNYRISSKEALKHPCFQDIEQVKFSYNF
`O=C(Nc1cccc(OC2CCN(Cc3ccccc3)CC2)c1)Nc1cccc([N+](=O)[O-])c1`: the outcome was inactive.

Consider `CCCNCc1ccc(-c2ccc(CN(Cc3cnc(C)cn3)C(=O)/C=C/c3ccccc3C)cc2)nc1`, for which the outcome was inactive.

In the case of `COc1ccc(CN2CCCC(OC(c3ccc(F)cc3)c3ccc(F)cc3)C2)c(O)c1` (stereo not given), the outcome was inactive.

Take `Cc1cc(N[C@@H](Cc2ccccc2)C(=O)NC2CCCC2)nc(NCC2CCCCC2)n1`: the outcome was inactive.

In the case of `N=C(N)c1ccc(Oc2ccc(C(=N)N)cc2)cc1`, the result was inactive.

Consider `COc1cccc2c(NCc3ccccc3)nc(NCCCN3CCCCC3C)nc12` (stereo not given), for which the outcome was inactive.

With `CCNc1cc(C(=O)N[C@@H](Cc2ccccc2)[C@H](O)CNCc2cc(OC)cc(OC)c2)cc(N2CCCC2=O)c1`, the result was inactive.

Take `CS(=O)(=O)c1ccc(-c2nc(NCC3CCCCC3)cc(C(F)(F)F)n2)cc1`: the result was inactive.

As to `CC(=NN=C(N)N)C(=O)Nc1ccc(Cl)c(Cl)c1`, the result was inactive.

On to `Cc1[nH]c2ccc(O)cc2c1C1CCN(CCCCCNC(=O)/C=C/c2ccc(Cl)c(Cl)c2)CC1`, for which the result was inactive.

`O=C(Nc1ccccc1Cl)N(Cc1cc(Cl)cc(Cl)c1)CC(O)COc1ccc(Cl)c(F)c1` (stereo not given): the result was inactive.

Regarding `CO/C(=C\C=C\c1cc2cc(Cl)c(Cl)cc2[nH]1)C(=O)NCCCNC12CC3CC(CC(C3)C1)C2`, the outcome was inactive.

`COc1ccc2[nH]c(C(=O)Nc3cccc(-c4ccc(CN(C)C)cc4)c3)cc2c1`: the outcome was inactive.

As to `Brc1cc(Br)c2c(c1)C(NCCCNC1CCNc3c(Br)cc(Br)cc31)CCN2` (stereo not given), the result was inactive.

As to `CC(C)Nc1nc(NCCc2cnc[nH]2)nc(NCc2ccc(Cl)c(Cl)c2)n1`, the result was inactive.

On to `COC(=O)Nc1nc2cc3c(cc2s1)OCCO3`, for which the result was inactive.

For the compound `C[C@@H](CC1CCCCC1)OC(=O)N[C@H]1CCN(C#N)C1`, the result was inactive.

For the compound `Cc1cc(NC(=O)Nc2cccc(Cl)c2Cl)c2ccccc2n1`, the outcome was inactive.

For the compound `CC(CN(C)C)C(=O)Nc1cccc(-c2ccc(-c3nc4ccccc4[nH]3)cc2)c1` (stereo not given), the result was inactive.

`O=S(=O)(NCCN1CCCC1)c1ccc(-c2cccc(CNC3Cc4ccccc4C3)c2)cc1F`: the result was inactive.

`O=C(Nc1ccc2c(c1)CCC2)c1cnc(N2CCN(c3ccncc3)CC2)c(Cl)c1`: the result was inactive.

In the case of `O=C(NCC1CCC1)c1cnc(Nc2cccc(Cl)c2)nc1N1CCC1`, the result was inactive.

As for `COc1cc2ncnc(Nc3ccc4nc(-c5ccccc5)[nH]c4c3)c2cc1OC`, the result was inactive.

Turning to `O=C(/C=C/c1ccc(Cl)c(Cl)c1)NCCCCCCN1CCN(C(=O)Nc2ccc(Cl)c(C(F)(F)F)c2)CC1`, the result was inactive.

As to `CCCCCn1c(Sc2ccc(C#N)c([N+](=O)[O-])c2)nnc1-c1cccc(Cl)c1`, the outcome was inactive.

Take `OC(c1cc(C(F)(F)F)nc2c(F)cccc12)C1CCCCN1` (stereo not given): the result was inactive.

With `O=C(NCCCCN1CCN(c2cccc3ccccc23)CC1)c1ccc(NC(=O)c2ccc(Cl)cc2)cc1`, the outcome was inactive.

Consider `Cc1[nH]c(C)c(-c2ccc(-c3ccc(F)cc3)nc2)c(=O)c1Br`, for which the result was inactive.

As for `CCN(CC)c1ccccc1CNC(=O)c1cc(Cl)c(N)cc1OC`, the result was inactive.

As to `O=C(Nc1cccc(C(F)(F)F)c1)Nc1ccc(Cl)c(C(F)(F)F)c1`, the result was inactive.

In the case of `Cc1cc(F)ccc1-c1nc(NCCCN2CCCC2=O)nc2c1ccc(=O)n2-c1c(F)cccc1F`, the result was inactive.

With `COc1ccc(N2CCN(CCCC/C=C/c3ccc(NC(=O)c4cc(Cl)cc(Cl)c4)cc3)CC2)c(OC)c1`, the result was inactive.

Take `Nc1cccc(CNCc2ccc(-c3cccc(-c4nc5ccc(C(F)(F)F)cc5[nH]4)c3)cc2)c1`: the outcome was inactive.

Turning to `CNCc1ccc2nc(-c3coc(Cc4cc(Cl)ccc4OCC(C)C)n3)[nH]c2c1`, the result was inactive.

Regarding `COc1ccc(-c2ccc(CNCc3ccccc3)cc2)cc1S(=O)(=O)NCCN1CCCC1`, the result was inactive.

`O=C(Nc1cccc(CN2CCCN(Cc3ccc(O)cc3)CC2)c1)c1cccc(F)c1`: the result was inactive.

Turning to `CCOc1cc(C(=O)NCCN2CCCCC2)ccc1-c1nc2ccc(Cl)cc2[nH]1`, the outcome was inactive.

For the compound `CCCCSc1nc2c(c(=O)n1Cc1ccco1)C1(CCCCC1)Cc1ccccc1-2`, the result was inactive.

Turning to `CS(=O)(=O)N(c1ccccc1)c1cc(C(=O)N[C@@H](Cc2ccccc2)[C@H](O)CNC2CCCCC2)cc(N2CCCC2=O)c1`, the outcome was inactive.

Regarding `COc1ccc2ncc(F)c(CCN3C[C@@H]4CCC[C@]4(CNCc4ccc5c(n4)NC(=O)CS5)C3)c2n1`, the result was inactive.

The next assay addresses Protein kinase 7 (PK7), Plasmodium falciparum 3D7 (PF3D7_0213400) (UniProt Q7YTF7). As to the kind of experiment: inhibition of Plasmodium PK7 catalytic activity – biochemical, TCAMS antimalarial set, Kinase-Glo luminescence (AID 1159587). The note with it: recombinant PfPK7, Kinase-Glo ATP depletion luminescence. For orientation: Kinase-Glo measures the ATP left after a reaction by luminescence.
Consider `O=C(Nc1cccc(OC2CCN(Cc3ccccc3)CC2)c1)Nc1cccc([N+](=O)[O-])c1`, for which the result was inactive.

For the compound `CCCNCc1ccc(-c2ccc(CN(Cc3cnc(C)cn3)C(=O)/C=C/c3ccccc3C)cc2)nc1`, the result was inactive.

For the compound `COc1ccc(CN2CCCC(OC(c3ccc(F)cc3)c3ccc(F)cc3)C2)c(O)c1` (stereo not given), the outcome was inactive.

As to `Cc1cc(N[C@@H](Cc2ccccc2)C(=O)NC2CCCC2)nc(NCC2CCCCC2)n1`, the outcome was inactive.

In the case of `N=C(N)c1ccc(Oc2ccc(C(=N)N)cc2)cc1`, the outcome was inactive.

`COc1cccc2c(NCc3ccccc3)nc(NCCCN3CCCCC3C)nc12` (stereo not given): the outcome was inactive.

For the compound `CCNc1cc(C(=O)N[C@@H](Cc2ccccc2)[C@H](O)CNCc2cc(OC)cc(OC)c2)cc(N2CCCC2=O)c1`, the outcome was inactive.

For the compound `CS(=O)(=O)c1ccc(-c2nc(NCC3CCCCC3)cc(C(F)(F)F)n2)cc1`, the result was inactive.

For the compound `CC(=NN=C(N)N)C(=O)Nc1ccc(Cl)c(Cl)c1`, the result was inactive.

As to `Cc1[nH]c2ccc(O)cc2c1C1CCN(CCCCCNC(=O)/C=C/c2ccc(Cl)c(Cl)c2)CC1`, the result was inactive.

For `O=C(Nc1ccccc1Cl)N(Cc1cc(Cl)cc(Cl)c1)CC(O)COc1ccc(Cl)c(F)c1` (stereo not given), the result was inactive.

Turning to `CO/C(=C\C=C\c1cc2cc(Cl)c(Cl)cc2[nH]1)C(=O)NCCCNC12CC3CC(CC(C3)C1)C2`, the outcome was inactive.

Regarding `COc1ccc2[nH]c(C(=O)Nc3cccc(-c4ccc(CN(C)C)cc4)c3)cc2c1`, the result was inactive.

In the case of `Brc1cc(Br)c2c(c1)C(NCCCNC1CCNc3c(Br)cc(Br)cc31)CCN2` (stereo not given), the outcome was inactive.

Take `CC(C)Nc1nc(NCCc2cnc[nH]2)nc(NCc2ccc(Cl)c(Cl)c2)n1`: the result was inactive.

For `COC(=O)Nc1nc2cc3c(cc2s1)OCCO3`, the result was inactive.

Regarding `C[C@@H](CC1CCCCC1)OC(=O)N[C@H]1CCN(C#N)C1`, the result was inactive.

On to `Cc1cc(NC(=O)Nc2cccc(Cl)c2Cl)c2ccccc2n1`, for which the outcome was inactive.

Regarding `CC(CN(C)C)C(=O)Nc1cccc(-c2ccc(-c3nc4ccccc4[nH]3)cc2)c1` (stereo not given), the result was inactive.

Take `O=S(=O)(NCCN1CCCC1)c1ccc(-c2cccc(CNC3Cc4ccccc4C3)c2)cc1F`: the result was inactive.

Consider `O=C(Nc1ccc2c(c1)CCC2)c1cnc(N2CCN(c3ccncc3)CC2)c(Cl)c1`, for which the outcome was inactive.

Consider `O=C(NCC1CCC1)c1cnc(Nc2cccc(Cl)c2)nc1N1CCC1`, for which the outcome was inactive.

`COc1cc2ncnc(Nc3ccc4nc(-c5ccccc5)[nH]c4c3)c2cc1OC`: the result was inactive.

Turning to `O=C(/C=C/c1ccc(Cl)c(Cl)c1)NCCCCCCN1CCN(C(=O)Nc2ccc(Cl)c(C(F)(F)F)c2)CC1`, the result was inactive.

As for `CCCCCn1c(Sc2ccc(C#N)c([N+](=O)[O-])c2)nnc1-c1cccc(Cl)c1`, the result was inactive.

For `OC(c1cc(C(F)(F)F)nc2c(F)cccc12)C1CCCCN1` (stereo not given), the outcome was inactive.

Turning to `O=C(NCCCCN1CCN(c2cccc3ccccc23)CC1)c1ccc(NC(=O)c2ccc(Cl)cc2)cc1`, the outcome was inactive.

Regarding `Cc1[nH]c(C)c(-c2ccc(-c3ccc(F)cc3)nc2)c(=O)c1Br`, the result was inactive.

As to `CCN(CC)c1ccccc1CNC(=O)c1cc(Cl)c(N)cc1OC`, the result was inactive.

For `O=C(Nc1cccc(C(F)(F)F)c1)Nc1ccc(Cl)c(C(F)(F)F)c1`, the result was inactive.

Consider `Cc1cc(F)ccc1-c1nc(NCCCN2CCCC2=O)nc2c1ccc(=O)n2-c1c(F)cccc1F`, for which the outcome was inactive.

In the case of `COc1ccc(N2CCN(CCCC/C=C/c3ccc(NC(=O)c4cc(Cl)cc(Cl)c4)cc3)CC2)c(OC)c1`, the outcome was inactive.

As to `Nc1cccc(CNCc2ccc(-c3cccc(-c4nc5ccc(C(F)(F)F)cc5[nH]4)c3)cc2)c1`, the result was inactive.

As for `CNCc1ccc2nc(-c3coc(Cc4cc(Cl)ccc4OCC(C)C)n3)[nH]c2c1`, the result was inactive.

For `COc1ccc(-c2ccc(CNCc3ccccc3)cc2)cc1S(=O)(=O)NCCN1CCCC1`, the outcome was inactive.

As for `O=C(Nc1cccc(CN2CCCN(Cc3ccc(O)cc3)CC2)c1)c1cccc(F)c1`, the outcome was inactive.

As to `CCOc1cc(C(=O)NCCN2CCCCC2)ccc1-c1nc2ccc(Cl)cc2[nH]1`, the result was inactive.

On to `CCCCSc1nc2c(c(=O)n1Cc1ccco1)C1(CCCCC1)Cc1ccccc1-2`, for which the result was inactive.

As for `CS(=O)(=O)N(c1ccccc1)c1cc(C(=O)N[C@@H](Cc2ccccc2)[C@H](O)CNC2CCCCC2)cc(N2CCCC2=O)c1`, the outcome was inactive.

As to `COc1ccc2ncc(F)c(CCN3C[C@@H]4CCC[C@]4(CNCc4ccc5c(n4)NC(=O)CS5)C3)c2n1`, the result was inactive.
